We go through eight molecules from PubChem BioAssay (Tox21).

The structures appear in SMILES notation. Values without a mark were called inactive. Results filed as inconclusive are left out. Activity calls are given as the source filed them. Unless noted, the call rests on the fitted dose curve; in most records, active means well fitted curve in the direction sought with a large enough effect in the repeat runs; inconclusive means weak or mixed curves; inactive means no such curve, though single readings can be large; an effect the other way counts as inactive or inconclusive.

Test [1] in a line: qHTS assay to identify small molecule agonists of the hypoxia (HIF-1) signaling pathway - cell viability counter screen (AID 1224844; calls by dose curve; further: nearly all actives have a fitted effect of over 50% in size). In short, it runs like this: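 In this counter screen, HRE-bla ME-180 cell viability after 17 hrs of compound exposure at 37C was read by CellTiter-Glo luminescence, multiplexed with the beta-lactamase reporter measurement.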
For orientation: qHTS replaces the single test concentration by a dilution series.

A short description of test [2]: qHTS assay to identify small molecule agonists of H2AX (AID 1224845; active means well fitted activation curve with a large enough effect in the signal ratio in the repeat runs, not every such curve was filed as active; the % refers to the signal ratio). Put shortly:
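Wild-type CHO-K1 cells, plated overnight, exposed 3hr at 37C to 15 concentrations (0.76% DMSO final). Lysed, then HTRF anti-pH2AX (S139) cryptate and anti-H2AX-d2 antibodies, 24 hr room temperature; 665/620 nm emission read.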

Test [3] in a line: qHTS assay to identify small molecule agonists of the hypoxia (HIF-1) signaling pathway (AID 1224846; active means well fitted activation curve with a large enough effect in the signal ratio in the repeat runs, not every such curve was filed as active; the % refers to the signal ratio). Put shortly:
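ME-180 HRE-bla reporter cells; compounds in DMSO, 17 h at 37C; read-out beta-lactamase via CCF4-AM FRET.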

Test [4] is described as follows: qHTS assay to identify small molecule agonists of H2AX - cell viability counter screen (AID 1224847; calls by dose curve; further: top concentration of the series differs between compounds; nearly all actives have a fitted effect of over 30% in size). Put shortly:
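Counter-screen for viability: CellTiter-Glo ATP luminescence read after 3 h compound treatment (15-point titration, 0.76% DMSO final) of CHO-K1 cells at 37C, with 30 min room-temperature reagent incubation.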

Test [5] is described as follows: qHTS assay to identify small molecule agonists of the estrogen related receptor (ERR) signaling pathway from Tox21 library (AID 1224849; calls by dose curve; further: nearly all actives have a fitted effect of over 15% in size). The note with it: ERR reporter cell line, ONE-Glo luciferase, 18 h; at 92.4 µM (top of the series) unless noted. Put shortly:
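Luciferase activity in ERR pathway reporter cells served as the agonist readout; exposure lasted 18 h at 37 C, with ONE-Glo detection after 30 min at room temperature.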

Test [6] can be described thus: A CellTox Green Cytotoxicity Assay to monitor cytotoxicity in HEK293 cells - 0 hour (AID 1224869). Further: nearly all actives have a fitted effect of over 50% in size. Put shortly:
(§1)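 Real-time, in one plate: 600 HEK293 cells/well with dead-cell DNA dye, pinned compound after 5 h, 37 C incubation over 40 h; viable cells give no appreciable fluorescence.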

Test [7] in a line: qHTS RealTime-Glo MT Cell Viability Assay in HepG2 cells - 40 hour (AID 1224870). Further: nearly all actives have a fitted effect of over 50% in size. In short, it runs like this:
(§2)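 HepG2 cells (600/well) mixed with RealTime-Glo MT reagent, settled 5 h at 37 C/5% CO2 before compound addition. Nonlytic NanoLuc luminescence from viable-cell prosubstrate reduction read repeatedly during 40 h treatment at 37 C.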

A short description of test [8]: A CellTox Green Cytotoxicity Assay to monitor cytotoxicity in HEK293 cells - 40 hour (AID 1224871). Further: nearly all actives have a fitted effect of over 45% in size. In short, it runs like this:
as §1

A short description of test [9]: qHTS RealTime-Glo MT Cell Viability Assay in HEK293 cells - 16 hour (AID 1224872). Further: top concentration of the series differs between compounds; nearly all actives have a fitted effect of over 50% in size. In short, it runs like this:
(§3)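 HEK293 cells seeded with NanoLuc/prosubstrate reagent, rested 5 h at 37 C, then dosed and kept at 37 C up to 40 h. Nonlytic real-time luminescence from viable cells read at 0, 8, 16, 24, 32 and 40 h.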

Test [10] in a line: qHTS RealTime-Glo MT Cell Viability Assay in HepG2 cells - 8 hour (AID 1224873). Further: nearly all actives have a fitted effect of over 55% in size. In short, it runs like this: as §2
Test [11] in a line: A CellTox Green Cytotoxicity Assay to monitor cytotoxicity in HEK293 cells - 24 hour (AID 1224875). Further: nearly all actives have a fitted effect of over 45% in size. Put shortly:
as §1

The nature of test [12]: A CellTox Green Cytotoxicity Assay to monitor cytotoxicity in HepG2 cells - 16 hour (AID 1224876). Further: nearly all actives have a fitted effect of over 45% in size. In short, it runs like this:
(§4)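 Cytotoxicity was tracked as dead-cell DNA fluorescence in HepG2 cells treated with test compounds at 37 C; each time-point value comes from one kinetic series spanning 0, 8, 16, 24, 32 and 40 h.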

Test [13] can be described thus: qHTS RealTime-Glo MT Cell Viability Assay in HepG2 cells - 32 hour (AID 1224877). Further: nearly all actives have a fitted effect of over 55% in size. Put shortly:
(§5)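 HepG2 cells (600/well) were dispensed with RealTime-Glo reagents, incubated 5 h at 37 °C, then treated with compounds in DMSO for up to 40 h. Nonlytic NanoLuc luminescence reflecting viable cells was read at each stated time point.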

Test [14] can be described thus: A CellTox Green Cytotoxicity Assay to monitor cytotoxicity in HepG2 cells - 40 hour (AID 1224879). Further: nearly all actives have a fitted effect of over 40% in size. Further: potency means the concentration at half of the fitted maximal effect. In short, it runs like this: as §4
A short description of test [15]: qHTS RealTime-Glo MT Cell Viability Assay in HEK293 cells - 0 hour (AID 1224880). Further: top concentration of the series differs between compounds; nearly all actives have a fitted effect of over 45% in size. In short, it runs like this: (§6)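 Kinetic, non-lysing viability readout. Seed HEK293 (600/well) with reagent, incubate 5 h at 37 C/5% CO2, pin 23 nL compound in DMSO, incubate at 37 C, read luminescence at 0, 8, 16, 24, 32, 40 h.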
Test [16] can be described thus: qHTS assay to identify small molecule antagonists of the estrogen related receptor (ERR) signaling pathway from Tox21 library (AID 1224848). Further: nearly all actives have a fitted effect of over 50% in size. Put shortly:
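Compounds dissolved in DMSO are pin-transferred onto ERR reporter cells (2,000 per well) that have settled for 6 h at 37 C. Plates then incubate 18 h at 37 C before ONE-Glo luciferase reagent and a luminescence read 30 min later.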

Test [17] is described as follows: qHTS RealTime-Glo MT Cell Viability Assay in HEK293 cells - 32 hour (AID 1224868). In short, it runs like this: as §3
Test [18] is described as follows: qHTS RealTime-Glo MT Cell Viability Assay in HEK293 cells - 40 hour (AID 1224874). Further: nearly all actives have a fitted effect of over 50% in size. As to conditions: RealTime-Glo luminescence; max response: hits give low values. Put shortly: as §6
Test [19] in a line: qHTS RealTime-Glo MT Cell Viability Assay in HepG2 cells - 24 hour (AID 1224867). Further: nearly all actives have a fitted effect of over 50% in size. Put shortly: as §5
Test [20] can be described thus: A CellTox Green Cytotoxicity Assay to monitor cytotoxicity in HepG2 cells - 24 hour (AID 1224878). Further: nearly all actives have a fitted effect of over 45% in size. In short, it runs like this: as §4
On the % scale 0 is the no-effect control and ±100 the full control effect.

With `CC[C@]1(O)CC[C@H]2[C@@H]3CCC4=CCCC[C@@H]4[C@H]3CC[C@@]21C`, the Potency entry in test [1], in test [2], in test [3], in test [4], in test [6] and in test [7] was “inactive” in each case. The Potency result in test [8], in test [9], in test [10], in test [11], in test [12] and in test [13] was “inactive” throughout. For the same molecule, the Potency entry in test [15] is “inactive”. For the same molecule, the activity change, positive = activation in test [5] was -21.6% [at 42.5 µM]. The Potency in test [14] was 23.9 µM (active).

As to `CNC(=O)O/N=C(\C)C(C)S(C)(=O)=O` (stereo unspecified), the Potency entry in test [1], in [2], in test [3], in test [4], in test [16] and in test [17] was “inactive” throughout. The Potency result in test [6], in [7], in test [8], in test [9], in test [10] and in test [11] was “inactive” in each case. In addition, the Potency result in test [12] and in test [15] was “inactive” throughout. Also, in [5], the activity change, positive = activation is 7.13% [at 872 µM]. In addition, in test [18], the max response is 1.59%.

As for `Clc1cc(Cl)c(-c2cc(Cl)c(Cl)cc2Cl)cc1Cl`, the Potency entry in test [1], in test [2], in [3], in test [4], in [19] and in [17] was “inactive” throughout. The Potency result in test [6], in test [7], in test [8], in test [9], in [10] and in test [11] was “inactive” throughout. The Potency entry in test [12], in test [13], in test [20], in [14] and in test [15] was “inactive” in each case. Also, the max response in test [18] is 1.25%.

In the case of `CN/C(=N\[N+](=O)[O-])NCc1cnc(Cl)s1`, the Potency entry in test [1], in test [2], in [3], in test [4], in [17] and in test [6] was “inactive” throughout. Besides, the Potency entry in test [7], in test [8], in test [9], in test [10], in [11] and in test [12] was “inactive” each time. Besides, the Potency entry in [13], in test [20], in [14] and in test [15] was “inactive” each time. Moreover, the max response in [18] is -7.42%.

With `CCCCN(CCCC)C(=S)S`, the Potency entry in [1], in test [2], in test [3], in [16], in test [19] and in [17] was “inactive” throughout. In addition, the Potency result in test [6], in test [7], in [8], in [9], in test [10] and in test [12] was “inactive” each time. The Potency entry in test [13] and in test [15] was “inactive” each time. Further, the activity change, positive = activation in test [5] was -4.56%. The max response in test [18] was -4.16%.

Regarding `COCCC#N`, the Potency entry in test [1], in test [2], in [3], in test [4], in test [19] and in test [17] was “inactive” each time. Moreover, the Potency result in test [6], in test [7], in test [8], in test [9], in test [10] and in [12] was “inactive” each time. The Potency entry in test [13], in test [20], in test [14] and in [15] was “inactive” each time. Besides, in test [18], the max response is 7.47%.

On to `CCNc1nc(NC(C)C(C)C)nc(SC)n1` (stereo unspecified), for which the Potency entry in [1], in test [2], in test [3], in test [4], in test [19] and in test [17] was “inactive” each time. Also, the Potency result in [6], in test [7], in [8], in test [10], in test [11] and in test [12] was “inactive” throughout. The Potency entry in [13], in [20], in [14] and in test [15] was “inactive” in each case.

As for `COC(=O)c1ccccc1S(=O)(=O)NC(=O)Nc1nc(C)nc(OC)n1`, the Potency entry in test [1], in test [2], in [3], in [4], in test [19] and in test [17] was “inactive” throughout. For the same molecule, the Potency result in [7], in [8], in test [9], in test [10], in test [11] and in test [12] was “inactive” in each case. Also, the Potency entry in test [13], in test [20] and in test [14] was “inactive” throughout. Besides, the max response in test [18] was 0.753%.
